Inconclusive results are not listed. Unmarked numbers belong to inactive results. Active and inactive are the calls of the source. Calls follow the shape of the dose curve; as a rule, active = well fitted cell-killing curve with a large enough effect; inconclusive = small, poorly fitted or top-dose-only effect; inactive = flat fitted curve, though single readings scatter.
assay: Cell Viability - LYMP2-020 (AID 986); details: series mostly up to 92.2 µM; activity change, negative = viability loss: at the top concentration;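 also: cells exposed to compound for 24 h at 37 °C; nearly all actives have a fitted effect of over 55% in size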;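 as to activity change, negative = viability loss: plate controls were DMSO only for no effect and tetraoctylammonium bromide at 92 µM for full effect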
Text: NIH Chemical Genomics Center [NCGC]
NIH Molecular Libraries Screening Centers Network [MLSCN]
National Institutes of Environmental Health Sciences [NIEHS]
National Toxicology Program [NTP]
We have developed a 1536-well cell-based assay for quantitative high throughput screening (qHTS) against a number of cell lines to determine in vitro cytotoxicity of small molecules. This particular assay uses a human lymphoblastoid cell line (LYMP2-020) purchased from Coriell Institute for Medical Research.
NCGC Assay Protocol Summary:
The CellTiter-Glo luminescent cell viability assay (Promega) is a homogeneous method to measure the number of viable cells in culture. The end point readout of this assay is based on quantitation of intracellular ATP, an indicator of metabolic activity, using the luciferase reaction. Luciferase catalyzes the oxidation of beetle Luciferin to oxyluciferin and light in the presence of ATP. The luminescent signal is proportional to amount of ATP present.
Using the CellTiter-Glo luminescent cell viability assay, the amount of cellular ATP was measured in the lymphoblastoid cell line with complete culture medium following compound treatment for 24 hours. The assay was performed in opaque white Kalypsys 1536-well plates. In the screen, tetraoctylammonium bromide was used as positive control. Library compounds were measured for their ability to cause acute toxicity in the cell line, as reflected by a decrease in intracellular ATP levels, in a concentration-dependent manner. […] AC50 values were determined from concentration-response data modeled with the standard Hill equation.
qHTS protocol for CellTiter Glo lymphoblastoid cellular assay
[Step] [Parameter] [Value] [Description]
1. Reagent; 5 uL; 2500 lymphoblastoid cells/well
2. Time; 5 hr; 37 C incubation
4. Controls; 23 nL; Tetraoctylammonium bromide 6.4pM to 92 uM
5. Time; 24 hr; 37 C incubation
6. Reagent; 5 uL; CellTiter Glo reagent
7. Time; 30 min; Room Temperature
8. Detection; Luminescence; Viewlux plate reader
Keywords: cell viability, cytotoxicity, lymphoblastoid cell line, luminescence, NTPHTS, NTPHTS_NCGC, NIEHS, DSSTox, MLSMR, MLSCN, NIH Roadmap, qHTS, NCGC
Potency is read from the fitted curve at half-maximal effect.

| Compound | activity change, negative = viability loss [%] | Potency |
| --- | --- | --- |
| Nc1c(Cl)cc([N+](=O)[O-])cc1Cl | -1.15 | – |
| CCC[N+](=O)[O-] | -2.58 | – |
| COC(C)(C)C | -3.04 | – |
| Nc1ccc(-c2ccccc2)cc1 | -8.3 | – |
| O=C(O)CCl | -15.6 | – |
| CC(C)(C)OOC(=O)c1ccccc1 | 0.0709 | – |
| c1ccc(OCC2CO2)cc1 (stereo not given) | -4.19 | – |
| O=S(=O)(Cl)c1ccccc1 | -3.14 | – |
| Oc1cccc(Cl)c1 | 12.3 | – |
| CC1CC(=O)O1 (stereo not given) | 1.55 | – |
| CN(C)c1ccc(N=Nc2ccccc2)cc1 | -16 | – |
| Nc1ncc([N+](=O)[O-])s1 | -0.978 | – |
| O=c1ccc(=O)[nH][nH]1 | 9.67 | – |
| CCCCCc1cc(O)cc(O)c1 | -2.5 | – |
| CCC(Cl)[N+](=O)[O-] (stereo not given) | 9.33 | – |
| CCN(CC)CCO | -2.24 | – |
| N#CC(O)c1ccccc1 (stereo not given) | -6.02 | – |
| Clc1cccc(Cl)c1 | -5.14 | – |
| Nn1cnnc1 | -2.52 | – |
| N#CCBr | -0.229 | – |

| Compound | activity change, negative = viability loss [%] | Potency |
| --- | --- | --- |
| O=C(Cl)OCc1ccccc1 | -6.64 | – |
| ClC(Br)Br | -1.54 | – |
| CC(C)Br | 2.02 | – |
| CC(C)C#N | 3.01 | – |
| Nc1cc(Cl)ccc1O | -23.6 | – |
| O=Cc1ccc2c(c1)OCO2 | -4.42 | – |
| COP(=S)(OC)SCn1nnc2ccccc2c1=O | -6.44 | – |
| CC(=O)NNc1ccccc1 | -1.47 | – |
| O=[N+]([O-])/C=C/c1ccccc1 | – | 50.1 µM (active) |
| CCCCNC(=O)n1c(NC(=O)OC)nc2ccccc21 | -17 | – |
| CCCBr | -2.19 | – |
| O=Cc1ccc(Cl)cc1Cl | 7.91 | – |
| CCOP(=S)(OCC)SCCSCC | -13.6 | – |
| Cc1coc2c1CCC(C)C2 (stereo not given) | -0.556 | – |
| O=[N+]([O-])c1ccccc1-c1ccccc1 | -1.76 | – |
| COC(=O)c1ccccc1N | -7.66 | – |
| ClCC(Cl)Cl | -12 | – |
| ClP(Cl)(Cl)(Cl)Cl | -3.47 | – |
| Brc1cccc(-c2ccccc2)c1 | -3.75 | – |
| CN=C=O | 7.89 | – |
